Results on 18 molecules are retold here after PubChem BioAssay AID2318 (National Center for Advancing Translational Sciences (NCATS), 2010).

Each structure is given as a SMILES string. The list shows a part of the results. Entries that show only a call come without a potency. Results filed as inconclusive are left out. Calls of active or inactive are those of the source. Calls follow the shape of the full dose curve.
Potency is read from the fitted curve at half-maximal effect.

This assay in a line: Cycloheximide Counterscreen for Small Molecule Inhibitors of Shiga Toxin (Confirmatory). Particulars: protein synthesis reporter, Shiga toxin assay; series mostly up to 38.3 µM. (A counterscreen serves to expose hits that act by an unwanted route or on another target.)
Turning to `CCCc1nc2ccccc2c(=O)n1NC(=O)c1c(O)c2ccccc2[nH]c1=O`, the Potency entry was “inactive”.

For `CN(Cc1nc2ccc(F)cc2[nH]1)Cc1nc(CC2CC2)no1`, the Potency entry was “inactive”.

As to `Cc1nc(SCC(=O)Nc2cc(C)on2)c2c3c(sc2n1)CCCC3`, the Potency result is “inactive”.

As for `COc1ccccc1N1N=C(c2cccs2)CC1c1ccccc1` (stereo not drawn), the Potency entry was “inactive”.

As to `O=C(c1cc(-c2cccc(O)c2)on1)N1CCc2ccccc2C1`, the Potency entry was “inactive”.

Take `COc1ccc(S(=O)(=O)Nc2ccc3c(c2)OCO3)cc1Cl`: the Potency result is “inactive”.

`C=CCNC(=O)c1ccc(C)c(Br)c1`: the Potency entry is “inactive”.

Turning to `CSCc1cc(N2CCOCC2)nc(SCc2ccc(Cl)cc2Cl)n1`, the Potency entry was “inactive”.

Consider `COc1ccc(-c2noc(COc3ccc(Cl)c(C)c3)n2)cc1`, for which the Potency result is “inactive”.

As for `Cc1cc(C(=O)COC(=O)C2CC2)c(C)n1-c1ccc(F)cc1`, the Potency is 2 µM (active).

`COc1ccc(N(CCC#N)S(=O)(=O)c2ccc(Cl)cc2)cc1`: the Potency entry was “inactive”.

For the molecule `O=C(COC(=O)c1cccs1)Nc1ccccc1Cl`, the Potency entry was “inactive”.

As to `Cc1ccc(-c2cc(C(=O)N3CCc4ccccc4C3)no2)cc1`, the Potency entry is “inactive”.

`CCOc1ccc(NC(=O)Nc2ccc(N(C)C(C)=O)cc2)cc1`: the Potency result is “inactive”.

As to `CC(=O)c1ccc(N2CCN(C(=O)c3ccc4nc[nH]c4c3)CC2)cc1`, the Potency entry is “inactive”.

Turning to `Nc1nonc1C(=O)NCCc1ccccc1`, the Potency entry is “inactive”.

Take `CCN1CCN(Cc2c(O)ccc3c(=O)c(-c4ccc(OC)c(OC)c4)c(C(F)(F)F)oc23)CC1`: the Potency result was “inactive”.

`COc1ccc(C(=O)Nc2ccccc2C(=O)NCc2ccco2)cc1`: the Potency result was “inactive”.
